Laboratory results as given in the supplement of paper PMC10849652.
The full data set covers some 7,900 targets. This sample favours those with a hit. About 0.6% of all pairs of compound and target were hits.

Key:
Assay in all cases: log2 fold change, soluble protein after heating vs DMSO (PISA); higher = thermal stabilisation; K562 cells, 10 uM, 30 min; active = over 0.2 and 3.5 SD of the protein, either way, in both replicates (recomputed)
IRAK-1-4 Inhibitor I = compound: C1COCCN1CCN2C3=CC=CC=C3N=C2NC(=O)C4=CC(=CC=C4)[N+](=O)[O-] [IRAK-1-4 Inhibitor I]
Procedure, shortened: (§1)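 Aliquots of K562 cells (2×10^6 cells/mL) treated with 10 μM compound for 30 min were heated for 3 min over 48°C-58°C. After pooling and extraction in PBS with 0.5% NP-40 at 4°C, soluble protein from a 21,000xg, 90 min spin was quantified by TMTpro 16plex LC-MS/MS with channel sums equalised. Thermal stability is expressed against control samples, from duplicates, as a log2 fold change.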

ibrutinib = compound: C=CC(=O)N1CCC[C@@H](n2nc(-c3ccc(Oc4ccccc4)cc3)c3c(N)ncnc32)C1 [ibrutinib]
Procedure, shortened: as §1

[1] = compound: CC(=O)c1cnc2ccc(-c3cc(Cl)c(O)c(Cl)c3)nc2c1N[C@H]1CC[C@H](CN(C)C)CC1
Procedure, shortened: as §1

ralimetinib = compound: CC(C)(C)Cn1c(N)nc2ccc(-c3[nH]c(C(C)(C)C)nc3-c3ccc(F)cc3)nc21 [ralimetinib]
Procedure, shortened: as §1

[2] = compound: CC(C)(O)CC(=O)NCCn1ccc2ncnc(Nc3ccc(Oc4cccc(C(F)(F)F)c4)c(Cl)c3)c21
Procedure, shortened: as §1

[3] = compound: CC(C)C1=C2N=C(C=C(N2N=C1)NCC3=CC=CC=C3)NCCCCCCN
Procedure, shortened: as §1

[4] = compound: CC(C)C[C@@H](C=O)NC(=O)[C@H](CC(C)C)NC(=O)[C@H](CC(C)C)NC(=O)OCc1ccccc1
Procedure, shortened: as §1

pinometostat = compound: CC(C)N(C[C@H]1O[C@@H](n2cnc3c(N)ncnc32)[C@H](O)[C@@H]1O)[C@H]1C[C@@H](CCc2nc3cc(C(C)(C)C)ccc3[nH]2)C1 [pinometostat]
Procedure, shortened: as §1

[5] = compound: CC1=C(C(CC(=O)N1)C2=CC=C(C=C2)C(F)(F)F)C(=O)NC3=C(C=C4C(=C3)C=NN4)F
Procedure, shortened: as §1

[6] = compound: CC1=C(C2=C(C=C1)C(=O)C3=CC=CC=C3N2CCCN)C
Procedure, shortened: as §1

[7] = compound: CC1=C(C=C(C=C1)NC(=O)C2=CC(=CC=C2)C(C)(C)C#N)NC3=CC4=C(C=C3)N=CN(C4=O)C
Procedure, shortened: as §1

[8] = compound: CC1=C(C=C(C=C1)NC(=O)C2=CC(=CC=C2)N(C)C)NC(=O)C3=CC=C(C=C3)O
Procedure, shortened: as §1

[9] = compound: CC1=CC=C(C=C1)SC2=C3C=C(SC3=CN=C2)C(=O)N
Procedure, shortened: as §1

[10] = compound: CC1=NC(=CC=C1)C2=C(N=C(N2)C(C)(C)C)C3=CC4=NC=CN=C4C=C3
Procedure, shortened: as §1

Nexturastat A = compound: CCCCN(Cc1ccc(C(=O)NO)cc1)C(=O)Nc1ccccc1 [Nexturastat A]
Procedure, shortened: as §1

vemurafenib = compound: CCCS(=O)(=O)Nc1ccc(F)c(C(=O)c2c[nH]c3ncc(-c4ccc(Cl)cc4)cc23)c1F [vemurafenib]
Procedure, shortened: as §1

[11] = compound: CCCS(=O)(=O)Nc1ccc(F)c(C(=O)c2c[nH]c3ncc(Cl)cc23)c1F
Procedure, shortened: as §1

[12] = compound: CCCc1cc(C)[nH]c(=O)c1CNC(=O)c1cc(-c2ccnc(N3CCN(C)CC3)c2)cc2c1cnn2C(C)C
Procedure, shortened: as §1

givinostat = compound: CCN(CC)Cc1ccc2cc(COC(=O)Nc3ccc(C(=O)NO)cc3)ccc2c1 [givinostat]
Procedure, shortened: as §1

barasertib = compound: CCN(CCCOc1ccc2c(Nc3cc(CC(=O)Nc4cccc(F)c4)[nH]n3)ncnc2c1)CCOP(=O)(O)O [barasertib]
Procedure, shortened: as §1

Measured: log2 fold change

DDX5 (UniProt P17844)
Sequence of UniProt P17844 (P17844 whole entry, looked up): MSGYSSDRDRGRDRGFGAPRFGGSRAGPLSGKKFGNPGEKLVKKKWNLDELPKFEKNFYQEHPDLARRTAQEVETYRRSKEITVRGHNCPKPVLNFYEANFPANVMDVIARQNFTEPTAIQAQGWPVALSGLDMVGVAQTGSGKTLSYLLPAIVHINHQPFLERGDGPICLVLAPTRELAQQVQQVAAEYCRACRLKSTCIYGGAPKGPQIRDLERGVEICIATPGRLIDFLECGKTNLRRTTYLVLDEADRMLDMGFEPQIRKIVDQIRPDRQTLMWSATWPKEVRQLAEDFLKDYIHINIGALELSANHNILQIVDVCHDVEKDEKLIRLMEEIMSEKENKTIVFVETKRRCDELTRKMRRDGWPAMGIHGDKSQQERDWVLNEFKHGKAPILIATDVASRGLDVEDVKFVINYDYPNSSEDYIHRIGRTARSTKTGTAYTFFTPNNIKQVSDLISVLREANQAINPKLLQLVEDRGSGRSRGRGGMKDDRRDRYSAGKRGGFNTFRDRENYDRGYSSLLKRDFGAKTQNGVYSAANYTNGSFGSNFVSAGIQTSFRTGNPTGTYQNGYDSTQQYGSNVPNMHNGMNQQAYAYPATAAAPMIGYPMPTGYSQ
inactive: IRAK-1-4 Inhibitor I -0.114 | ibrutinib 0.002 | ralimetinib -0.024 | [2] -0.189 | [3] -0.12 | [4] 0.069 | pinometostat 0.017 | [5] -0.067 | [6] 0.072 | [7] 0.136 | [8] -0.131 | [9] 0.036 | [10] 0.112 | Nexturastat A 0.033 | vemurafenib 0.142 | [11] 0.174 | [12] 0.036 | givinostat 0.178 | barasertib 0.122
active: [1] -0.358

CTSB (UniProt P07858)
inactive: IRAK-1-4 Inhibitor I -0.009 | ibrutinib 0.032 | [1] 0.013 | ralimetinib -0.044 | [2] 0.011 | [4] 0.037 | pinometostat -0.031 | [5] 0.042 | [6] -0.053 | [7] -0.035 | [8] -0.069 | [9] 0.022 | [10] 0.029 | Nexturastat A -0.059 | vemurafenib -0.041 | [11] -0.008 | [12] -0.025 | givinostat -0.007 | barasertib 0.015
active: [3] -0.426

FAM207A (UniProt Q9NSI2)
inactive: IRAK-1-4 Inhibitor I -0.043 | ibrutinib -0.082 | [1] 0.057 | ralimetinib 0.123 | [2] -0.033 | [3] -0.066 | [4] 0.088 | pinometostat 0.024 | [5] 0.005 | [6] 0.038 | [7] -0.086 | [8] 0.11 | [9] -0.006 | [10] 0.024 | Nexturastat A -0.047 | vemurafenib 0.038 | [11] -0.006 | [12] 0.44 | givinostat 0.148 | barasertib -0.036

FAM83D (UniProt Q9H4H8)
Sequence of UniProt Q9H4H8 (Q9H4H8 whole entry, looked up): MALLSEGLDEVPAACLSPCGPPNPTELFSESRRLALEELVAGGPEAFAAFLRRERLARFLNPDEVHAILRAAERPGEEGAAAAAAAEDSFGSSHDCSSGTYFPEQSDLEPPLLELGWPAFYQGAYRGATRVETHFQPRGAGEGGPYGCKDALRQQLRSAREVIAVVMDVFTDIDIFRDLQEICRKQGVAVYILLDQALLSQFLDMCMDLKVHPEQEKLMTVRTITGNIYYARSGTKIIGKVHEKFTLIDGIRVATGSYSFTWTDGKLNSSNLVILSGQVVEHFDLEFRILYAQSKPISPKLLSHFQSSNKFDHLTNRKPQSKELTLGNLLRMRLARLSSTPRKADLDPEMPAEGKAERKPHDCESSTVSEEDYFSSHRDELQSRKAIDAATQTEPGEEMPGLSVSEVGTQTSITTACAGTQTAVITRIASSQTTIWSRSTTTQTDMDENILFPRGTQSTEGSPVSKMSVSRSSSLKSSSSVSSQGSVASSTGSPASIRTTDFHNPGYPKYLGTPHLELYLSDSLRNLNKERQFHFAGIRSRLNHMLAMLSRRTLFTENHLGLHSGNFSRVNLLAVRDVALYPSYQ
inactive: IRAK-1-4 Inhibitor I 0 | ibrutinib -0.094 | [1] 0.022 | ralimetinib 0.145 | [2] -0.035 | [3] -0.232 | [4] -0.062 | pinometostat 0.041 | [5] -0.049 | [6] 0.1 | [7] 0.008 | [8] -0.029 | [9] 0.028 | [10] 0.018 | Nexturastat A 0.102 | vemurafenib 0.041 | [11] 0.097 | [12] 0.016 | givinostat 0.103 | barasertib 0.128

DUS3L (UniProt Q96G46)
inactive: IRAK-1-4 Inhibitor I 0 | ibrutinib 0.008 | [1] -0.031 | ralimetinib 0.042 | [2] -0.043 | [3] 0.062 | [4] -0.055 | pinometostat -0.022 | [5] -0.001 | [6] -0.005 | [7] 0.064 | [8] -0.015 | [9] -0.01 | [10] 0.017 | Nexturastat A -0.023 | vemurafenib 0.042 | [11] 0.031 | [12] 0.036 | givinostat -0.004 | barasertib 0.021

EHBP1L1 (UniProt Q8N3D4)
Sequence of UniProt Q8N3D4 (Q8N3D4 whole entry, looked up): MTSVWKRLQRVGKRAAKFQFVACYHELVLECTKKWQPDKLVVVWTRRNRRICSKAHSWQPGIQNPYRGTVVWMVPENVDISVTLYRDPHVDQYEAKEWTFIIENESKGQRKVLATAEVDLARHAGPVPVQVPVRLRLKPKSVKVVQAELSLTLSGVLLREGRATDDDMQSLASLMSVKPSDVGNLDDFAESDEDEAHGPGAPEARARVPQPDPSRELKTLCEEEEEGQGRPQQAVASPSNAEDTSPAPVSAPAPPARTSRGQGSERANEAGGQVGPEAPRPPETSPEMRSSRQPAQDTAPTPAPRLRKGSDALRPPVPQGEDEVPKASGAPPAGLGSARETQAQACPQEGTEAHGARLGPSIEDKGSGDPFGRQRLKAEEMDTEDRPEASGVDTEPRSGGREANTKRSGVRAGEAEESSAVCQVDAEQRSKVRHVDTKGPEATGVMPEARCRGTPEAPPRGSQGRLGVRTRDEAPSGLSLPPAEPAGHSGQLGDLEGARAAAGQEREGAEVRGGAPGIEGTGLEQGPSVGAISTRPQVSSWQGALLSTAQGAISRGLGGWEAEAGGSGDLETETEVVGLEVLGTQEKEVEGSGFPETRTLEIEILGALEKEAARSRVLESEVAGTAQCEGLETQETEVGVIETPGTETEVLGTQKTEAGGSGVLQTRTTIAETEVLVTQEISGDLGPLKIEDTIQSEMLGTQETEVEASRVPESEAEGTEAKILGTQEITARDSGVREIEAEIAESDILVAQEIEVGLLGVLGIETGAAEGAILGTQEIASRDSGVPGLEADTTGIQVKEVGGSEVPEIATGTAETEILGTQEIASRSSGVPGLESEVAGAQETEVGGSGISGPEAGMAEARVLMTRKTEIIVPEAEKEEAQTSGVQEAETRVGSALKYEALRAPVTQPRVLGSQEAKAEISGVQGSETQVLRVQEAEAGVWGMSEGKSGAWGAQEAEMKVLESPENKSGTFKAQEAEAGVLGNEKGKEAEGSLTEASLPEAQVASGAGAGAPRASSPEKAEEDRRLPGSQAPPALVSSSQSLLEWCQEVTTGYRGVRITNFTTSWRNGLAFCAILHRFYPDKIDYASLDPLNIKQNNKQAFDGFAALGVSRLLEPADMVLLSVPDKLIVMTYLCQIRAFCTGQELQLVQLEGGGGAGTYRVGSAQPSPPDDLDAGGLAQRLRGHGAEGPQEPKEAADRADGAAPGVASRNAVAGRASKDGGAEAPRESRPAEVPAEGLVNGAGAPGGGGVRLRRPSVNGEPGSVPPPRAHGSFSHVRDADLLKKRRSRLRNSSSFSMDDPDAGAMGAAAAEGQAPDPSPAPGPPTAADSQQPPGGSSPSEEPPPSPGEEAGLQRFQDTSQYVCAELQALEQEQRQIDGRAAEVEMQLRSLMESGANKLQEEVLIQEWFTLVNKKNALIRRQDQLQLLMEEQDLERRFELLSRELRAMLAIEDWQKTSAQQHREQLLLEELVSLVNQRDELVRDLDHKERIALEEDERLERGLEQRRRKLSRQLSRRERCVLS
inactive: IRAK-1-4 Inhibitor I -0.044 | ibrutinib -0.054 | [1] -0.077 | ralimetinib 0.083 | [2] -0.001 | [3] -0.034 | [4] 0.05 | pinometostat 0.086 | [5] -0.049 | [6] 0.028 | [7] 0 | [8] -0.02 | [9] -0.003 | [10] -0.043 | Nexturastat A 0.011 | vemurafenib 0.034 | [11] 0.007 | [12] 0.025 | givinostat 0.026 | barasertib 0.016

ESS2 (UniProt Q96DF8)
Sequence of UniProt Q96DF8 (Q96DF8 whole entry, looked up): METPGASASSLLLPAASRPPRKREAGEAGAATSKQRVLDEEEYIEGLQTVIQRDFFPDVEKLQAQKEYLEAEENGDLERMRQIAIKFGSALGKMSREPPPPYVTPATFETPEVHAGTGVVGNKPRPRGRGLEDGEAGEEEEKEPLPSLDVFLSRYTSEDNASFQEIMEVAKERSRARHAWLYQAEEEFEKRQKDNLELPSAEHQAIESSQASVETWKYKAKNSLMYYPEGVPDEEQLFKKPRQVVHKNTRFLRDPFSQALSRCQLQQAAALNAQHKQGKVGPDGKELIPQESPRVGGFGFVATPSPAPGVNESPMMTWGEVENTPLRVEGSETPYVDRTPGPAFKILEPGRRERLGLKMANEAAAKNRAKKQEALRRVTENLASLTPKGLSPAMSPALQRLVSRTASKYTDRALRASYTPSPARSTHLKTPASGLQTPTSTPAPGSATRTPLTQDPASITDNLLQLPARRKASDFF
inactive: IRAK-1-4 Inhibitor I 0.032 | ibrutinib 0.025 | [1] 0.031 | ralimetinib -0.009 | [2] 0.013 | [3] 0.002 | [4] 0.136 | pinometostat 0.056 | [5] 0.099 | [6] -0.021 | [7] -0.085 | [8] 0.091 | [9] -0.024 | [10] -0.018 | Nexturastat A 0.032 | vemurafenib -0.01 | [11] -0.013 | [12] -0.075 | givinostat -0.01 | barasertib -0.025

DHRS3 (UniProt O75911)
inactive: IRAK-1-4 Inhibitor I 0 | ibrutinib 0.027 | [1] -0.083 | ralimetinib 0.001 | [2] 0.143 | [3] 0.018 | [4] -0.017 | pinometostat -0.056 | [5] -0.055 | [6] 0.03 | [7] 0.075 | [8] -0.037 | [9] 0.019 | [10] 0.027 | Nexturastat A -0.037 | vemurafenib -0.078 | [11] -0.04 | [12] -0.035 | givinostat -0.051 | barasertib -0.048

FAF2 (UniProt Q96CS3)
inactive: IRAK-1-4 Inhibitor I 0 | ibrutinib -0.026 | [1] -0.034 | ralimetinib 0.103 | [2] -0.029 | [3] -0.044 | [4] 0.03 | pinometostat 0.053 | [5] 0.008 | [6] 0.044 | [7] 0.015 | [8] -0.021 | [9] 0.008 | [10] -0.016 | Nexturastat A 0.009 | vemurafenib 0.038 | [11] 0.008 | [12] -0.039 | givinostat 0.036 | barasertib 0.021

CTSA (UniProt P10619)
Sequence of UniProt P10619 (P10619 whole entry, looked up): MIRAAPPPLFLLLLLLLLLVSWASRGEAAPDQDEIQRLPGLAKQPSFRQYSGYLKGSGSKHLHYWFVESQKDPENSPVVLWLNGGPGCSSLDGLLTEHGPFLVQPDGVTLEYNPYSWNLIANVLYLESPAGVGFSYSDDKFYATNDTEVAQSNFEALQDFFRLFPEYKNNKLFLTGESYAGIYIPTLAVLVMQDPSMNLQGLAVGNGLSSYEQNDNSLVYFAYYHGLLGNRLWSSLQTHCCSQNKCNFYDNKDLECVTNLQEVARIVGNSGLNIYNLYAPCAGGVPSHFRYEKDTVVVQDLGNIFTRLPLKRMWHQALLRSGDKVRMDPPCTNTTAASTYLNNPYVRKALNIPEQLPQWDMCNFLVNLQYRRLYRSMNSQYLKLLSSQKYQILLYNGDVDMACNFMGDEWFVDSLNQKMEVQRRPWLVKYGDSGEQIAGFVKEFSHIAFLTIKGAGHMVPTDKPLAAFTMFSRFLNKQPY
inactive: IRAK-1-4 Inhibitor I -0.006 | ibrutinib 0.017 | [1] 0.038 | ralimetinib -0.027 | [2] 0.027 | [3] -0.204 | [4] -0.017 | pinometostat 0.014 | [5] 0.014 | [6] -0.058 | [7] -0.033 | [8] 0.011 | [9] -0.02 | [10] 0.003 | Nexturastat A -0.016 | vemurafenib -0.013 | [11] -0.039 | [12] -0.047 | givinostat 0.117 | barasertib 0

FADS1, A0A0A0MR51
active: [2] 0.355 | givinostat -0.274
inactive: IRAK-1-4 Inhibitor I 0.085 | ibrutinib 0.015 | [1] -0.07 | ralimetinib 0.017 | [3] -0.044 | [4] 0.05 | pinometostat 0.027 | [5] -0.013 | [6] 0.003 | [7] 0.09 | [8] -0.019 | [9] 0.008 | [10] 0.069 | Nexturastat A -0.006 | vemurafenib -0.002 | [11] 0.021 | [12] -0.034 | barasertib 0.031

EIF2S3 (UniProt P41091)
inactive: IRAK-1-4 Inhibitor I -0.126 | ibrutinib 0.021 | [1] -0.004 | ralimetinib 0.061 | [2] 0.05 | [3] 0.052 | [4] 0.075 | pinometostat 0.077 | [5] 0.005 | [6] 0.195 | [7] 0.02 | [8] 0 | [9] -0.006 | [10] -0.032 | Nexturastat A 0.102 | vemurafenib -0.029 | [11] 0.007 | [12] 0.05 | givinostat 0.028 | barasertib -0.033

DSN1 (UniProt Q9H410)
Sequence of UniProt Q9H410 (Q9H410 whole entry, looked up): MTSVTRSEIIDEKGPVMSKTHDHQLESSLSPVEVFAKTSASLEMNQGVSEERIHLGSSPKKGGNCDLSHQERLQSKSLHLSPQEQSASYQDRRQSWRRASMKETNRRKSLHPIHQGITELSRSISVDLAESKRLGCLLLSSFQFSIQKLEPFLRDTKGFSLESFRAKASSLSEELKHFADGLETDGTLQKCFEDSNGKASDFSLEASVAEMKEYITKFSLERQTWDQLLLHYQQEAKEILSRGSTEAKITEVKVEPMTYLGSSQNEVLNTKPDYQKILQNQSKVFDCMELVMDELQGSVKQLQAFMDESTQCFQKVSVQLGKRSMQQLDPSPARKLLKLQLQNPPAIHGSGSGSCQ
inactive: IRAK-1-4 Inhibitor I -0.143 | ibrutinib -0.038 | [1] -0.041 | ralimetinib -0.131 | [2] -0.055 | [3] -0.106 | [4] 0.004 | pinometostat -0.037 | [5] -0.036 | [6] -0.045 | [7] -0.02 | [8] -0.096 | [9] -0.003 | [10] 0.021 | Nexturastat A 0.051 | vemurafenib 0.133 | [11] 0.022 | [12] 0.004 | givinostat 0.053 | barasertib 0.075

EEF1G isoform 2 (UniProt P26641)
Sequence of UniProt P26641 (P26641 whole entry, looked up): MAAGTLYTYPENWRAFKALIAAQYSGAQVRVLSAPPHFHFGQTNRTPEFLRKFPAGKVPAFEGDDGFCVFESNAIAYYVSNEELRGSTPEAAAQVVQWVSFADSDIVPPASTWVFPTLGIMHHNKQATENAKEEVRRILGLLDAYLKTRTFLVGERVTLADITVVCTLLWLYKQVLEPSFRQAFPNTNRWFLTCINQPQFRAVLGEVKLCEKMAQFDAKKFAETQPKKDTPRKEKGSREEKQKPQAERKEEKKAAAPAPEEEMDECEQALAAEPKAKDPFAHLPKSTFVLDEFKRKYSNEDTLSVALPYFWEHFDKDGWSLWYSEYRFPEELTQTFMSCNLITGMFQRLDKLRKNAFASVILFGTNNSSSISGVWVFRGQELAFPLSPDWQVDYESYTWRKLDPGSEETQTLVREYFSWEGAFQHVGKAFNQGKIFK
inactive: IRAK-1-4 Inhibitor I -0.02 | ibrutinib -0.083 | [1] 0.044 | ralimetinib 0.059 | [2] 0.006 | [3] -0.067 | [4] -0.024 | pinometostat 0.042 | [5] -0.015 | [6] 0.017 | [7] 0.035 | [8] -0.015 | [9] 0.014 | [10] 0.049 | Nexturastat A -0.062 | vemurafenib 0.07 | [11] 0.101 | [12] 0.095 | givinostat -0.013 | barasertib 0.037

DHX16 (UniProt O60231)
inactive: IRAK-1-4 Inhibitor I -0.006 | ibrutinib 0 | ralimetinib -0.001 | [2] -0.025 | [3] -0.002 | [4] 0.009 | pinometostat 0.004 | [5] -0.045 | [6] 0.159 | [7] -0.014 | [8] -0.018 | [9] 0.024 | [10] 0.036 | Nexturastat A -0.002 | vemurafenib 0.017 | [11] 0.059 | [12] -0.011 | givinostat 0.017 | barasertib 0.032
active: [1] -0.257

DCAF10 (UniProt Q5QP82)
Sequence of UniProt Q5QP82 (Q5QP82 whole entry, looked up): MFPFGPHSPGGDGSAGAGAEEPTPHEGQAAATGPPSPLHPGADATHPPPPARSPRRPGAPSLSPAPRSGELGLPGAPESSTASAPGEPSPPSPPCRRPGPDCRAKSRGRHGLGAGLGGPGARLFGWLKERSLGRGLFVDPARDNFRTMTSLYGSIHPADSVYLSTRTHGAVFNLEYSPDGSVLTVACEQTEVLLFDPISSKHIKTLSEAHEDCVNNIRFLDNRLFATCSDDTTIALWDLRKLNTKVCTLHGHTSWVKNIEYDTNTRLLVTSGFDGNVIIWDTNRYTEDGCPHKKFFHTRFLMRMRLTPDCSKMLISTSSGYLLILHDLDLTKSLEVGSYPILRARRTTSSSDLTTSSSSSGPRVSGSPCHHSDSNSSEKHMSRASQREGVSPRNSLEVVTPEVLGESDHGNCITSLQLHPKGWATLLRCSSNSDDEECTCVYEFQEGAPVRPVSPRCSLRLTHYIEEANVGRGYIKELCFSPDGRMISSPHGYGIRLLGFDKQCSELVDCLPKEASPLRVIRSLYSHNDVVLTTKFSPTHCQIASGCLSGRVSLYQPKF
inactive: IRAK-1-4 Inhibitor I 0 | ibrutinib 0 | [1] -0.006 | ralimetinib -0.082 | [2] -0.041 | [3] 0.02 | [4] 0.026 | pinometostat -0.016 | [5] 0.061 | [6] 0.01 | [7] -0.024 | [8] 0.121 | [9] -0.015 | [10] -0.009 | Nexturastat A 0.012 | vemurafenib -0.044 | [11] 0.002 | [12] -0.121 | givinostat -0.094 | barasertib -0.006
